# How the values were obtained:
# Assay in all cases: yeast three-hybrid, YBZ-1, SC-Leu-His + 0.5 mM 3-AT, 4 days
# Conditions in all cases: tags: N-Gal4 AD-HA kept; label: inside an RPR1-promoter hybrid RNA with tandem MS2 sites; ssRNA
# PUM1 PUF domain R4-MPT = PUM1 PUF domain R4-MPT (Homo sapiens, UniProt Q14671 828-1176, N971M;H972P;Q975T)
# Summary of the method: (§1)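 Each repeat of the Pumilio-1 PUF domain was randomized at its three base-contacting residues, and these libraries were co-expressed from a centromeric plasmid with matching RNA elements in strain YBZ-1. After four days on SC-Leu (input) or SC-Leu-His + 0.5 mM 3-AT (selection), the repeat regions were PCR-amplified and Illumina-sequenced. The interaction score compares variant frequency between input and selection as a log change, computed in log2 with a pseudocount of 1 for absent variants.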
# PUM1 PUF domain R3-EFG = PUM1 PUF domain R3-EFG (Homo sapiens, UniProt Q14671 828-1176, C935E;R936F;Q939G)
# Summary of the method: as §1
# PUM1 PUF domain R5-DHK = PUM1 PUF domain R5-DHK (Homo sapiens, UniProt Q14671 828-1176, C1007D;R1008H;Q1011K)
# Summary of the method: as §1
# PUM1 PUF domain R5-VYY = PUM1 PUF domain R5-VYY (Homo sapiens, UniProt Q14671 828-1176, C1007V;R1008Y;Q1011Y)
# Summary of the method: as §1
# PUM1 PUF domain R3-SWL = PUM1 PUF domain R3-SWL (Homo sapiens, UniProt Q14671 828-1176, C935S;R936W;Q939L)
# Summary of the method: as §1
# PUM1 PUF domain R6-CWA = target: T1, PUM1 PUF domain R6-CWA (Homo sapiens, UniProt Q14671 828-1176, N1043C;Y1044W;Q1047A)
# T1 sequence: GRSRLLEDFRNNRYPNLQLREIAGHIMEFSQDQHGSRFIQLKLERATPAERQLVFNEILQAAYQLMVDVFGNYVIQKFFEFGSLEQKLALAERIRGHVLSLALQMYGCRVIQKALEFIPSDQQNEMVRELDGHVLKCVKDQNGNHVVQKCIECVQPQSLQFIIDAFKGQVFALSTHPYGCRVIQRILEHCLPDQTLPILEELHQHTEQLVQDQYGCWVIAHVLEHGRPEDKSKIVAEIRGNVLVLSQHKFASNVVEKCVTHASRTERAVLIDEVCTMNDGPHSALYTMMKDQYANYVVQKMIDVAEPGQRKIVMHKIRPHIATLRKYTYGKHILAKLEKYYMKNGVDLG
# Summary of the method: as §1
# PUM1 PUF domain R8-KFG = PUM1 PUF domain R8-KFG (Homo sapiens, UniProt Q14671 828-1176, N1122K;Y1123F;Q1126G)
# Summary of the method: as §1
# PUM1 PUF domain R5-TRW = PUM1 PUF domain R5-TRW (Homo sapiens, UniProt Q14671 828-1176, C1007T;Q1011W)
# Summary of the method: as §1
# PUM1 PUF domain R8-RWL = PUM1 PUF domain R8-RWL (Homo sapiens, UniProt Q14671 828-1176, N1122R;Y1123W;Q1126L)
# Summary of the method: as §1
# PUM1 PUF domain R3-VRF = PUM1 PUF domain R3-VRF (Homo sapiens, UniProt Q14671 828-1176, C935V;Q939F)
# Summary of the method: as §1
# PUM1 PUF domain R4-SLY = PUM1 PUF domain R4-SLY (Homo sapiens, UniProt Q14671 828-1176, N971S;H972L;Q975Y)
# Summary of the method: as §1
# PUM1 PUF domain R5-GKR = PUM1 PUF domain R5-GKR (Homo sapiens, UniProt Q14671 828-1176, C1007G;R1008K;Q1011R)
# Summary of the method: as §1
# PUM1 PUF domain R8-RWC = PUM1 PUF domain R8-RWC (Homo sapiens, UniProt Q14671 828-1176, N1122R;Y1123W;Q1126C)
# Summary of the method: as §1
# PUM1 PUF domain R3-SCQ = PUM1 PUF domain R3-SCQ (Homo sapiens, UniProt Q14671 828-1176, C935S;R936C)
# Summary of the method: as §1
# PUM1 PUF domain R3-SVE = PUM1 PUF domain R3-SVE (Homo sapiens, UniProt Q14671 828-1176, C935S;R936V;Q939E)
# Summary of the method: as §1
# PUM1 PUF domain R3-STD = PUM1 PUF domain R3-STD (Homo sapiens, UniProt Q14671 828-1176, C935S;R936T;Q939D)
# Summary of the method: as §1
# PUM1 PUF domain R1-RCM = PUM1 PUF domain R1-RCM (Homo sapiens, UniProt Q14671 828-1176, S863R;R864C;Q867M)
# Summary of the method: as §1
# PUM1 PUF domain R2-KCA = PUM1 PUF domain R2-KCA (Homo sapiens, UniProt Q14671 828-1176, N899K;Y900C;Q903A)
# Summary of the method: as §1
# PUM1 PUF domain R2-EWA = PUM1 PUF domain R2-EWA (Homo sapiens, UniProt Q14671 828-1176, N899E;Y900W;Q903A)
# Summary of the method: as §1
# PUM1 PUF domain R8-TYC = PUM1 PUF domain R8-TYC (Homo sapiens, UniProt Q14671 828-1176, N1122T;Q1126C)
# Summary of the method: as §1
# PUM1 PUF domain R8-TYC, sequence (Q14671 828-1176 N1122T/Q1126C): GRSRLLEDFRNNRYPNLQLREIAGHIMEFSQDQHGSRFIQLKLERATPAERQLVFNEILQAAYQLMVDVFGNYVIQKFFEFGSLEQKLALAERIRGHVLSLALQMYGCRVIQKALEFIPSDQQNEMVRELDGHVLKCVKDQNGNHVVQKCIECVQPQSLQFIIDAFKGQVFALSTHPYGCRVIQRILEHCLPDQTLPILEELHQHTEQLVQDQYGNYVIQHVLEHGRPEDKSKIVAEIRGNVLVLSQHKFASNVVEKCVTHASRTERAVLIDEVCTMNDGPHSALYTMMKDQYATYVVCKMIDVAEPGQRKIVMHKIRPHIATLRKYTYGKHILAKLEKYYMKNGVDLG
# PUM1 PUF domain R2-KCA, sequence (Q14671 828-1176 N899K/Y900C/Q903A): as the sequence (Q14671 828-1176 N1122T/Q1126C) above, with N72K, Y73C, Q76A, T295N, C299Q counted along it
sequence,measurement,setting,value
GGCUAGAACUAGUGGAUCCCCCGGCGCCCGGCGGCUCGAGCCCGGGUAAGUGUAUAUAGUCUGCAUGCCGCCGGGCGCCAUGCCUGCAGGUCGACUCUAGAAAACAUG,binding signal,PUM1 PUF domain R4-MPT,2.81 log2 enrichment (interaction score)
GGCUAGAACUAGUGGAUCCCCCGGCGCCCGGCGGCUCGAGCCCGGGUAAGUGUAAAUAGUCUGCAUGCCGCCGGGCGCCAUGCCUGCAGGUCGACUCUAGAAAACAUG,binding signal,PUM1 PUF domain R3-EFG,4.8 log2 enrichment (interaction score)
same,binding signal,PUM1 PUF domain R5-DHK,2.94 log2 enrichment (interaction score)
same,binding signal,PUM1 PUF domain R5-VYY,2.98 log2 enrichment (interaction score)
same,binding signal,PUM1 PUF domain R3-SWL,3.24 log2 enrichment (interaction score)
same,binding signal,PUM1 PUF domain R6-CWA,4.17 log2 enrichment (interaction score)
same,binding signal,PUM1 PUF domain R8-KFG,6.69 log2 enrichment (interaction score)
same,binding signal,PUM1 PUF domain R4-MPT,3.73 log2 enrichment (interaction score)
same,binding signal,PUM1 PUF domain R5-TRW,2.78 log2 enrichment (interaction score)
same,binding signal,PUM1 PUF domain R8-RWL,5.06 log2 enrichment (interaction score)
same,binding signal,PUM1 PUF domain R3-VRF,4.4 log2 enrichment (interaction score)
same,binding signal,PUM1 PUF domain R4-SLY,2.48 log2 enrichment (interaction score)
same,binding signal,PUM1 PUF domain R5-GKR,1.48 log2 enrichment (interaction score)
same,binding signal,PUM1 PUF domain R8-RWC,4.9 log2 enrichment (interaction score)
GGCUAGAACUAGUGGAUCCCCCGGCGCCCGGCGGCUCGAGCCCGGGUAAGUGUAAGUAGUCUGCAUGCCGCCGGGCGCCAUGCCUGCAGGUCGACUCUAGAAAACAUG,binding signal,PUM1 PUF domain R3-EFG,4.12 log2 enrichment (interaction score)
same,binding signal,PUM1 PUF domain R3-SCQ,2.27 log2 enrichment (interaction score)
same,binding signal,PUM1 PUF domain R3-SVE,4.64 log2 enrichment (interaction score)
same,binding signal,PUM1 PUF domain R3-STD,2.07 log2 enrichment (interaction score)
GGCUAGAACUAGUGGAUCCCCCGGCGCCCGGCGGCUCGAGCCCGGGUAAGUGUAAAUGGUCUGCAUGCCGCCGGGCGCCAUGCCUGCAGGUCGACUCUAGAAAACAUG,binding signal,PUM1 PUF domain R1-RCM,0.08 log2 enrichment (interaction score)
GGCUAGAACUAGUGGAUCCCCCGGCGCCCGGCGGCUCGAGCCCGGGUAAGUGUAAAGAGUCUGCAUGCCGCCGGGCGCCAUGCCUGCAGGUCGACUCUAGAAAACAUG,binding signal,PUM1 PUF domain R2-KCA,3.39 log2 enrichment (interaction score)
same,binding signal,PUM1 PUF domain R2-EWA,2.1 log2 enrichment (interaction score)
GGCUAGAACUAGUGGAUCCCCCGGCGCCCGGCGGCUCGAGCCCGGGUAAGUGUGAAUAGUCUGCAUGCCGCCGGGCGCCAUGCCUGCAGGUCGACUCUAGAAAACAUG,binding signal,PUM1 PUF domain R5-TRW,0.38 log2 enrichment (interaction score)
GGCUAGAACUAGUGGAUCCCCCGGCGCCCGGCGGCUCGAGCCCGGGUAAGGGUAAAUAGUCUGCAUGCCGCCGGGCGCCAUGCCUGCAGGUCGACUCUAGAAAACAUG,binding signal,PUM1 PUF domain R8-KFG,4.73 log2 enrichment (interaction score)
GGCUAGAACUAGUGGAUCCCCCGGCGCCCGGCGGCUCGAGCCCGGGUAAGUGUCAAUAGUCUGCAUGCCGCCGGGCGCCAUGCCUGCAGGUCGACUCUAGAAAACAUG,binding signal,PUM1 PUF domain R5-GKR,6.15 log2 enrichment (interaction score)
GGCUAGAACUAGUGGAUCCCCCGGCGCCCGGCGGCUCGAGCCCGGGUAAGCGUAAAUAGUCUGCAUGCCGCCGGGCGCCAUGCCUGCAGGUCGACUCUAGAAAACAUG,binding signal,PUM1 PUF domain R8-TYC,2.53 log2 enrichment (interaction score)
same,binding signal,PUM1 PUF domain R8-KFG,2.54 log2 enrichment (interaction score)
same,binding signal,PUM1 PUF domain R8-RWL,6.58 log2 enrichment (interaction score)
same,binding signal,PUM1 PUF domain R8-RWC,4.12 log2 enrichment (interaction score)
GGCUAGAACUAGUGGAUCCCCCGGCGCCCGGCGGCUCGAGCCCGGGUAAGUGUUAAUAGUCUGCAUGCCGCCGGGCGCCAUGCCUGCAGGUCGACUCUAGAAAACAUG,binding signal,PUM1 PUF domain R5-GKR,2.96 log2 enrichment (interaction score)
GGCUAGAACUAGUGGAUCCCCCGGCGCCCGGCGGCUCGAGCCCGGGUAAGUGUAAAAAGUCUGCAUGCCGCCGGGCGCCAUGCCUGCAGGUCGACUCUAGAAAACAUG,binding signal,PUM1 PUF domain R2-EWA,5.74 log2 enrichment (interaction score)
GGCUAGAACUAGUGGAUCCCCCGGCGCCCGGCGGCUCGAGCCCGGGUAAGUGUAAAUCGUCUGCAUGCCGCCGGGCGCCAUGCCUGCAGGUCGACUCUAGAAAACAUG,binding signal,PUM1 PUF domain R1-RCM,2.75 log2 enrichment (interaction score)
GGCUAGAACUAGUGGAUCCCCCGGCGCCCGGCGGCUCGAGCCCGGGUAAGUGUAAUUAGUCUGCAUGCCGCCGGGCGCCAUGCCUGCAGGUCGACUCUAGAAAACAUG,binding signal,PUM1 PUF domain R3-EFG,3.8 log2 enrichment (interaction score)
same,binding signal,PUM1 PUF domain R3-SWL,1.78 log2 enrichment (interaction score)
same,binding signal,PUM1 PUF domain R3-SCQ,1.65 log2 enrichment (interaction score)
GGCUAGAACUAGUGGAUCCCCCGGCGCCCGGCGGCUCGAGCCCGGGUAAGUGUAACUAGUCUGCAUGCCGCCGGGCGCCAUGCCUGCAGGUCGACUCUAGAAAACAUG,binding signal,PUM1 PUF domain R3-EFG,2.94 log2 enrichment (interaction score)

# From PMC8384837, “Expanding the binding specificity for RNA recognition by a PUF domain”
